The text below walks through data of PubChem BioAssay (Tox21).

Unmarked numbers belong to inactive results. Results filed as inconclusive are left out. Activity calls are given as the source filed them. Unless noted, calls come from the whole dose curve; as a rule, active = well fitted curve in the direction sought with a large enough effect in the repeat runs; inconclusive = weak or mixed curves; inactive = no such curve, though single readings can be large; an effect the other way counts as inactive or inconclusive.

Test [1] in a line: qHTS assay for small molecules that induce genotoxicity in human embryonic kidney cells expressing luciferase-tagged ATAD5 (AID 651632). Note: nearly all actives have a fitted effect of over 15% in size. Note: potency is the fitted concentration of half-maximal effect. Put shortly:
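Quantitative HTS in HEK293T expressing luciferase-tagged ATAD5, whose levels rise upon DNA damage. Exposure ran 16 hr at 37C and 5% CO2, with luminescence read 30 min after Amplite addition at room temperature.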
(Quantitative high-throughput screening tests each substance at several concentrations.)

A short description of test [2]: qHTS assay for small molecule agonists of the p53 signaling pathway - cell viability (AID 651633; calls by dose curve; note: nearly all actives have a fitted effect of over 30% in size; note: potency is the fitted concentration of half-maximal effect). Put shortly: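 Viability counter-read: CellTiter-Glo luminescence (30 min, room temperature) in the same p53RE-bla plates. These plates had been exposed to compounds for 16 h at 37 C.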
Test [3] can be described thus: qHTS assay for small molecules that induce genotoxicity in human embryonic kidney cells expressing luciferase-tagged ATAD5 - cell viability (AID 651634; calls by dose curve; note: nearly all actives have a fitted effect of over 25% in size; note: potency is the fitted concentration of half-maximal effect). An outline of the steps: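 After 15.5 hr incubation with compound at 37C, 5% CO2, HEK293T ATAD5-luciferase cells received CellTiter-Fluor reagent; fluorescence intensity was quantified following 30 min at 37C.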
A short description of test [4]: qHTS assay for small molecule disruptors of the mitochondrial membrane potential - cell viability (AID 720634; calls by dose curve;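 note: human HepG2 liver cancer cells; series mostly up to about 83 µM; nearly all actives have a fitted effect of over 20% in size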). Put shortly: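 ATP-based luminescent viability readout (CellTiter-Glo, 30 min, room temperature) in HepG2 cells multiplexed with the m-MPI membrane potential dye; compound exposure lasted 1 hr at 37 C.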
Test [5] can be described thus: qHTS assay to test for compound auto fluorescence at 590 nm (red) in HepG2 cells (AID 720674). An outline of the steps:
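We screened compounds on adherent HepG2 cells, incubating them for an hour at 37 C in 5% CO2 before reading emission at 590 nm under 540 nm excitation; values reflect equivalence to Rose Bengal sodium fluorescence.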

Test [6] can be described thus: qHTS assay to test for compound auto fluorescence at 460 nm (blue) in HEK293 cells (AID 720678). Put shortly:
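HEK293 cells (2,000/well, medium with 10% dialyzed FBS) attached 4-5 hr, then exposed to compound overnight at 37C, 5% CO2. Blue fluorescence read at 405/460 nm, with triamterene as reference fluorophore.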

Test [7] can be described thus: qHTS assay to test for compound auto fluorescence at 590 nm (red) in HEK293 cells (AID 720679). Put shortly:
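HEK293 cells (2,000/well, 10% dialyzed FBS) attached 4-5 hr, then dosed with compound or DMSO and incubated overnight at 37C, 5% CO2. Red fluorescence read at 540/590 nm, Rose Bengal sodium as reference fluorophore.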

Test [8] is described as follows: qHTS assay to test for compound auto fluorescence at 535 nm (green) in HEK293 cells (AID 720680).
Test [9] is described as follows: qHTS assay to test for compound auto fluorescence at 460 nm (blue) in HEK293 cell free culture (AID 720681). An outline of the steps: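 Blue fluorescence (Ex 405/Em 460 nm, triamterene-equivalent) was read immediately after pin transfer of compound or DMSO into medium (DMEM, 10% FBS) without cells.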
Test [10] in a line: qHTS assay to test for compound auto fluorescence at 535 nm (green) in HEK293 cell free culture (AID 720682). Put shortly:
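DMEM + 10% FBS, cell-free; cpd or DMSO pinned in; Ex485/Em535 read; output as fluorescein-equivalent signal.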

Test [11] in a line: qHTS assay to test for compound auto fluorescence at 590 nm (red) in HEK293 cell free culture (AID 720683). An outline of the steps:
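Red-channel autofluorescence of compounds in culture medium (DMEM, 10% FBS), no cells, measured at 540/590 nm. Rose Bengal sodium is the reference fluorophore for equivalence.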

Test [12] is described as follows: qHTS assay to test for compound auto fluorescence at 590 nm (red) in HepG2 cell free culture (AID 720684). An outline of the steps:
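Cell-free; medium MEM + 10% FBS; compound or DMSO added by pintool; read Ex 540/Em 590 nm; Rose Bengal sodium as red reference fluorophore.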

A short description of test [13]: qHTS assay to test for compound auto fluorescence at 460 nm (blue) in HepG2 cell free culture (AID 720685). Put shortly:
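Cell-free plates of MEM plus 10% FBS received 23 nL compound or DMSO vehicle; blue-channel (405/460 nm) intensity scored against triamterene as reference fluorophore.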

Test [14] is described as follows: qHTS assay to test for compound auto fluorescence at 535 nm (green) in HepG2 cell free culture (AID 720686).
The nature of test [15]: qHTS assay to test for compound auto fluorescence at 460 nm (blue) in HepG2 cells (AID 720687). Put shortly: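 Blue-channel autofluorescence (Ex/Em 405/460 nm, triamterene-equivalent) was measured after 1 hr compound exposure at 37 C, 5% CO2. Cells were HepG2, plated overnight at 37 C in MEM plus 10% FBS.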
The nature of test [16]: qHTS assay for small molecule disruptors of the mitochondrial membrane potential (AID 720635). Note: potency is the fitted concentration of half-maximal effect. An outline of the steps: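 Mitochondrial membrane potential tracked with Mito-MPS dye, red aggregates (ex 540/em 590 nm) against green monomers (ex 490/em 535 nm). Compound treatment 1 hr at 37C, dye 30 min in HepG2.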
Test [17] in a line: qHTS assay to test for compound auto fluorescence at 535 nm (green) in HepG2 cells (AID 720675).
Test [18] has as its target Glucocorticoid receptor (Homo sapiens) (UniProt P04150). Nature of the test: qHTS assay to identify small molecule antagonists of the glucocorticoid receptor (GR) signaling pathway (AID 720692; active = well fitted inhibition curve with a large enough effect in the signal ratio in the repeat runs, not every such curve was filed as active; the % refers to the signal ratio). An outline of the steps: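 Quantitative HTS in antagonist format: HeLa cells expressing endogenous GR and a stably integrated GRE-bla reporter, stimulated with 5 nM dexamethasone (final) alongside test compounds for 18 h.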

Test [19] shares this target. Nature of the test: qHTS assay to identify small molecule agonists of the glucocorticoid receptor (GR) signaling pathway (AID 720691; active = well fitted activation curve with a large enough effect in the signal ratio in the repeat runs, not every such curve was filed as active; the % refers to the signal ratio). An outline of the steps: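 Cells: GR-bla HeLa, endogenous GR with stably integrated GRE-beta-lactamase reporter. Treatment 18 h, 37 C, compounds delivered in DMSO. Detection via LiveBLAzer B/G FRET substrate, 2 h RT, fluorescence intensity.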
% is set by controls: 0 for no effect and ±100 for the full control effect.

Glucocorticoid receptor (Homo sapiens), sequence (P04150 whole entry, looked up): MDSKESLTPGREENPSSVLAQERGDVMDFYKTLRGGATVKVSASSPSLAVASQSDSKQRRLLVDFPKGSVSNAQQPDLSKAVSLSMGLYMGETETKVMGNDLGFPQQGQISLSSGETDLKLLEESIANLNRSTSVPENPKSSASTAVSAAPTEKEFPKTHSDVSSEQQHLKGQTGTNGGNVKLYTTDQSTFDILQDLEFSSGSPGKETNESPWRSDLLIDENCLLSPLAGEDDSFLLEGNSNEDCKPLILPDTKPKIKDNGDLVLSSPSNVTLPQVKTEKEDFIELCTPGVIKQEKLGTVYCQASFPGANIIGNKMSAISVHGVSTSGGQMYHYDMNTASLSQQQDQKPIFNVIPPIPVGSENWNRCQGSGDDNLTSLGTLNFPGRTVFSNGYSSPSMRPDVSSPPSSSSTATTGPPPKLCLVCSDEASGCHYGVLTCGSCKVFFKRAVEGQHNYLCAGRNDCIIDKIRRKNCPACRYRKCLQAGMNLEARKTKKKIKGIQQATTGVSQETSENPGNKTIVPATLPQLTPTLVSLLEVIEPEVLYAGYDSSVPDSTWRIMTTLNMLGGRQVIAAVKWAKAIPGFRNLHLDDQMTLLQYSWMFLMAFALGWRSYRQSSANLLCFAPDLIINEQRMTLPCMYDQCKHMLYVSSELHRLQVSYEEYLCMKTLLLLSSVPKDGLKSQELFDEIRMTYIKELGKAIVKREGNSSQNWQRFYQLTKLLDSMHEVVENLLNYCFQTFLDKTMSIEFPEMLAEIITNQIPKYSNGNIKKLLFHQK

`O=C(CS)OCCOC(=O)CS`: the Potency in test [1] was 30.6 µM (active). Also, the Potency entry in [2], in [3], in test [4], in test [6], in test [9] and in test [13] was “inactive” throughout. For the same compound, the Potency result in test [15] was “inactive”. In addition, the outcome in test [5], in test [7], in [8], in [10], in test [11] and in [12] was inactive. Moreover, the result in test [14] was inactive.
In the case of `Cc1cc2nc3ccc(=[N+](C)C)cc-3sc2cc1N`, the Potency entry in test [1], in test [6], in test [9], in test [13] and in test [15] was “inactive” throughout. Further, the Potency in test [2] is 7.5 µM (active); in [16] it was 3.76 µM (active). Besides, the result in [5], in test [17], in test [7], in test [10], in test [11] and in test [12] was inactive. Further, the compound was classed as inactive in test [14].
`CCOC(=O)c1ccccc1OC`: the Potency result in test [1], in test [2], in test [3], in test [4], in test [16] and in [6] was “inactive” in each case. The Potency result in test [9], in test [13] and in test [15] was “inactive” each time. In addition, the compound was classed as inactive in [5], in [8], in test [10], in test [11], in test [12] and in test [14].
Turning to `C=CC(C)(C)CC(=O)OC`, the Potency result in test [1], in test [2], in test [3], in test [4], in test [6] and in [9] was “inactive” throughout. Moreover, the Potency result in [13], in test [15] and in test [18] was “inactive” throughout. In addition, the compound was classed as inactive in [5], in test [17], in test [10], in test [12] and in [14].
For `CC(CCc1ccc2c(c1)OCO2)NN` (configuration not stated), the Potency entry in test [1], in [3], in [4], in [16], in [6] and in test [9] was “inactive” throughout. In addition, the Potency entry in test [13], in test [15], in test [19] and in test [18] was “inactive” throughout. The compound was classed as inactive in test [5], in test [17], in [7], in [10], in [11] and in [12]. Further, the result in test [14] was inactive.
For the compound `COC(OC)(C(=O)c1ccccc1)c1ccccc1`, the Potency entry in [1], in [2], in [3], in test [4], in [6] and in [9] was “inactive” throughout. The Potency result in test [13], in test [15] and in [18] was “inactive” throughout. Also, the outcome in test [5], in test [17], in test [7], in test [8], in test [10] and in test [11] was inactive. The outcome in [12] and in test [14] was inactive.
In the case of `OC(CCCN1CCCCC1)(c1ccccc1)c1ccccc1`, the Potency entry in test [1], in test [2], in test [3], in test [4], in test [6] and in test [9] was “inactive” each time. The Potency result in test [13] and in [15] was “inactive” throughout. For the same compound, the result in test [5], in test [17], in test [7], in test [8], in test [10] and in test [12] was inactive. For the same compound, the compound was classed as inactive in test [14].
As for `COc1cc2c(cc1OC)-c1cc(=Nc3c(C)cc(C)cc3C)n(C)c(=O)n1CC2`, the Potency result in test [1], in test [6], in test [9], in test [13] and in [15] was “inactive” each time. For the same compound, the Potency in test [2] and in test [3] was 29.8 µM (active) throughout. The result in test [5], in [17], in test [7], in [8], in test [10] and in test [12] was inactive. In addition, the compound was called inactive in [14].
For `CCNC(=O)N1CCN(CCCC(c2ccc(F)cc2)c2ccc(F)cc2)CC1`, the Potency result in [1], in test [2], in test [4], in test [6], in [13] and in test [15] was “inactive” each time. In addition, the outcome in [5], in test [17], in test [10], in test [11], in test [12] and in test [14] was inactive.
Take `CC(C)CCCCCOC(=O)CCCCC(=O)OCCCCCC(C)C`: the Potency result in test [1], in [2], in [3], in test [4], in test [16] and in test [6] was “inactive” in each case. For the same compound, the Potency result in test [9], in test [13], in test [15], in test [19] and in [18] was “inactive” throughout. For the same compound, the result in test [5], in test [7], in test [8], in test [10], in test [11] and in test [12] was inactive. In [14], the outcome was inactive.
For the compound `O=C(N/N=C/c1ccc([N+](=O)[O-])o1)c1ccc(O)cc1`, the Potency result in test [1], in test [2] and in test [18] was “inactive” in each case. Moreover, in [16], the Potency is 1.27 µM (active). Moreover, in test [5], the fluorescence, relative to Rose Bengal is -0.334% [at 18.6 µM]. In addition, the figures for the fluorescence, % of fluorescein control in [17] and in [14] were -0.0853% [at 18.6 µM] and -0.0078% [at 18.6 µM], respectively. The fluorescence, % of triamterene in test [6] was 0.159% [at 18.6 µM]. Moreover, the fluorescence, % of fluorescent control in test [7] is 0.101% [at 18.6 µM]; in [11] it was -0.537% [at 18.6 µM]; in test [13] it was -0.18% [at 18.6 µM]; in [15] it was -0.0309% [at 18.6 µM]. Further, the activity change in test [10] is 0.0091% [at 18.6 µM]. Moreover, the fluorescence, % of Rose Bengal in test [12] was -0.154% [at 18.6 µM].
As to `O=C(N[C@@H](c1ccccc1)[C@@H]1CCCCN1)c1cccc(C(F)(F)F)c1Cl`, the Potency result in test [1], in test [2], in [3], in test [4], in test [6] and in test [13] was “inactive” in each case. Further, the Potency entry in test [15] and in test [19] was “inactive” in each case. The compound was called inactive in [5], in test [17], in test [7], in test [8], in [10] and in [12]. Besides, the outcome in test [14] was inactive.
`COCCOC`: the Potency entry in test [2], in [4], in test [16], in test [6], in test [9] and in [13] was “inactive” each time. Moreover, the Potency result in test [15] and in [18] was “inactive” in each case. Moreover, the call in test [5], in test [17], in [7], in test [8], in test [10] and in test [11] was inactive. In addition, the result in test [12] and in test [14] was inactive.
On to `Oc1ccc(Nc2ccccc2)cc1`, for which the Potency entry in test [1], in [4], in test [6], in test [9], in [13] and in [15] was “inactive” throughout. Besides, the Potency entry in [19] and in test [18] was “inactive” each time. For the same compound, the Potency in test [16] is 54.5 µM (active). The call in [5], in [17], in [7], in test [8], in test [10] and in test [11] was inactive. Also, the call in test [12] and in test [14] was inactive.
As to `OC/C(Br)=C(\Br)CO`, the Potency entry in test [1], in test [3], in [4], in [6], in [9] and in [13] was “inactive” in each case. In addition, the Potency entry in [15] and in [18] was “inactive” in each case. The compound was classed as inactive in test [5], in [17], in test [7], in [10], in test [11] and in test [14].
